# Compound activity deposited in PubChem BioAssay by National Center for Advancing Translational Sciences (NCATS).
# Lassa entry inh – Lassa virus entry inhibition | Lassa virus pseudotype entry inhibition, cell reporter | Potency, µM (titrated, usually from 37.9 µM), for inactives: at the top dose activity change, negative = inhibition, usual class: inhibitors | hit rate 1.2% among 300,000 | AID 540256; calls by dose curve; tested in HEK293 cells; also: nearly all actives have a fitted effect of over 50% in size
# VACV mCherry inh – inhibitors of vaccinia virus infection (mCherry reporter signal) | Vaccinia virus mCherry reporter infection, fluorescence | Potency, µM (top dose mostly 36.5 µM), without a hit: at the top dose activity change, negative = inhibition, actives largely listed as inhibitors | hit rate 0.63% among 310,000 | AID 720579; calls by dose curve; tested in A549 cells; also: nearly all actives have a fitted effect of over 35% in size
# VACV Venus inh – inhibitors of vaccinia virus (Venus reporter). Potency, µM (top dose mostly 36.5 µM), for inactives: top-dose activity change, negative = inhibition, usual class: inhibitors. Vaccinia virus Venus reporter expression, fluorescence. AID 720580. hit rate 0.46% among 330,000; calls by dose curve; tested in A549 cells; also: nearly all actives have a fitted effect of over 30% in size
# Marburg entry inh – blocks Marburg virus binding to or entry into cells; Marburg virus pseudotyped entry inhibition, cell reporter; Potency, µM (titrated, usually from 37.8 µM), without a hit: top-dose activity change, negative = inhibition, usual class: inhibitors; hit rate 1.8% among 300,000; calls by dose curve; tested in HEK293 cells
# Sm TGR inh – S. mansoni TGR enzyme inhibition | purified TGR, DTNB reduction, TNB absorbance 405 nm | Potency, µM (top dose mostly 114 µM), for the others: at the highest dose activity change, negative = inhibition, usual class: inhibitors | hit rate 3% among 360,000; active = well fitted inhibition curve with a large enough effect; inconclusive = small, poorly fitted or top-dose-only effect; inactive = no such curve, though single readings can be large or run the other way; also: nearly all actives have a fitted effect of over 60% in size
#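 TGR 20 nM + NADPH 100 uM (dispensed conc.), cpd preinc 15 min RT; start with NADPH (500 uM addition) then DTNB (15 mM addition). Kinetic TNB absorbance, 405 nm filter. Four-parameter Hill fit across titration.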
# FMDV inh – antivirals against foot and mouth disease virus; FMDV antiviral cell-based qHTS; Potency, µM (titrated, usually from 57.9 µM), for the others: at the highest dose activity change, negative = inhibition, hits mostly inhibitors; hit rate 1.2% among 410,000; AID 1159524; calls by dose curve; tested in HEK293T cells; also: read-out not given here; nearly all actives have a fitted effect of over 45% in size
# The depositor's hits bear a star; i = inactive; ? = inconclusive; . = no result shown; ! = repeats disagree; [ ] = dose if it differs, or a comment. This is a sample that favours compounds with a hit; in the whole collection about 5.4% have one here. % is scaled to controls: 0 for no effect and ±100 for the full control effect; potency is read from the fitted curve at half-maximal effect.
SMILES,Lassa entry inh,VACV mCherry inh,VACV Venus inh,Marburg entry inh,Sm TGR inh,FMDV inh
Cc1nc(Cl)nc(N(C)c2ccccc2)c1[N+](=O)[O-],16.7%[46.1 µM],i,0.2%,19.6%[46.1 µM],4.47µM*,-18.7%
O=C(CSc1ncnc2sccc12)Nc1ccc(S(=O)(=O)N2CCOCC2)cc1,-4.9%,?,?,21.6%,0.8%,?
COc1ccc(S(=O)(=O)Nc2cc(Sc3ncn[nH]3)c(O)c3ccccc23)cc1,.,.,.,.,0.501µM*,.
O=S(=O)(c1ccc(OCC(O)CNC23CC4CC(CC(C4)C2)C3)c(Cl)c1)N1CCOCC1 (centres undefined),-3.4%[46.1 µM],-7.4%,-26.1%,2µM*,12.5%,-0.7%
C=CCN1C(=O)/C(=c2\sc3nc(=O)c(Cc4ccc(OC)c(OC)c4)nn3c2=O)c2ccccc21,3.8%[46.1 µM],-13.8%,-7.7%,0.3%[46.1 µM],0.631µM*,-6.5%
CCCC(O)(CCN(C)C)c1ccc(OC)cc1 (centres undefined),-0.3%,-12.9%,-19.1%,-6.4%,11.2µM*,-16.8%
CN(CC(=O)Nc1ccc(N2CCOCC2)cc1)C(=O)CCc1ccccc1Cl,-9.6%[46.1 µM],i,-19.8%,?,35.5µM*,1.7%
COc1cc(=O)n2c(c1C(=O)NCc1ccc3c(c1)OCO3)CCN(C(=O)c1ccccc1F)CC2,.,-8.9%,3.5%,.,.,-6.6%
Cc1nc2cc(N3CCCCC3)c(NC(=O)c3cccnc3)cc2c(=O)n1Cc1ccccc1,-10.9%,-3.4%,-10.1%,-1.4%,0.0%,-4.9%
CCOc1ccc(CCNC(=O)c2cc3sc(Cl)cc3n2C)cc1OCC,3.1%,-5.9%,-8.1%,?,4.0%,-16.2%
COc1ccc(C(CNC(=O)COc2ccc(F)cc2Br)N2CCCC2)cc1 (centres undefined),.,-7.1%,-10.0%,4.47µM*,-0.9%,-23.8%
CCN(CC)c1nc(-c2ccc(C(C)(C)C)cc2)nc2ccccc12,12.6µM*,-0.3%,-17.8%,.,10.6%,?
Cc1ccc(NS(=O)(=O)c2cc(-c3n[nH]c(=O)c4ccccc34)ccc2C)cc1,?,?,?,5.01µM*,41.0%,-65.4%
CCC(OC(=O)c1ccco1)C(=O)NCc1ccco1 (centres undefined),-8.7%,-9.8%,-8.9%,-21.5%,0.0%,0.5%
COc1ccccc1/C=C/C1(C(=O)NC2CCCC2)CC(=O)N1c1ccc(C)cc1 (centres undefined),-27.5%,.,.,?,0.0%,-20.7%
COc1ccc(-c2csc(NC(=O)Cc3ccccc3F)n2)cc1OC,.,-11.3%,?,?,-7.4%,-26.9%
CSc1cccc(N2C(=O)N(CC(=O)NCc3ccccc3Cl)c3ccccc3S2(=O)=O)c1,-20.7%[46.1 µM],-14.2%,-19.6%,.,4.0%,-8.6%
C=C(C)C(=O)Nc1ccc2c(c1)OCCOCCOCCO2,-5.0%[46.1 µM],i,-17.2%,11.2µM*,6.4%,-6.2%
Cc1ccc(-n2nnnc2SCC(=O)c2cc(C)n(-c3cc(C)on3)c2C)cc1,11.6µM*,i,-8.6%,0.7%,-17.9%,.
O=C(NCCC1=CCCCC1)c1ccc(F)cc1,10µM*,i,-19.0%,?,-15.3%,?
Cc1ccc(SCC(=O)OCC(=O)N(CCC#N)c2ccccc2)cc1C,6.1%,-9.5%,-6.2%,28.4%,?,-26.0%
CC1(C)SC(=S)N(/N=C/c2ccccc2)C1N(O)C(=O)Nc1ccc([N+](=O)[O-])cc1 (centres undefined),0.0%,?,?,17.8µM*,-8.5%,4.3%
COc1cc(/C=N/O)ccc1OCc1ccccc1Cl,?,i,-14.0%,?,5.2%,27.6%
COc1ccc(-c2cc3nc(-c4ccccc4)cc(N4CCC(O)CC4)n3n2)cc1,?,-19.4%,-27.1%,?,11.7%,?
C#CCNc1ccc2c(c1)OC[C@H](C)NS2(=O)=O,13.3%[46.1 µM],.,.,.,.,.
SMILES,Lassa entry inh,VACV mCherry inh,VACV Venus inh,Marburg entry inh,Sm TGR inh,FMDV inh
CCCn1c(=O)c(C)cn2nc(N)nc12,-5.1%,.,.,9.1%,.,-13.3%
O=C(COC(=O)/C=C/c1ccco1)NCc1ccc(Cl)cc1Cl,.,.,.,.,.,-3.0%
O=C(c1ccco1)N(Cc1cc2cc3c(cc2nc1N1CCOCC1)CCC3)CC1CCCO1 (centres undefined),.,29.0%,34.5%,.,.,9.7%
Nc1nonc1-c1nc2cnccc2n1C1CCCCC1,-15.1%,.,.,.,.,.
CC(C)CCNS(=O)(=O)c1ccc(N2CCCCS2(=O)=O)cc1,-10.7%[46.1 µM],-16.1%,-22.7%,.,3.4%,21.5%
O=C(Nc1ccccc1)Nc1nnc(-c2ccccc2)o1,-3.7%,.,.,-9.3%,1.1%,-0.9%
Cc1ccc(C(=O)OCC(=O)N2CCNC2=O)c(C)c1,-23.7%,-16.4%,-8.4%,1.8%[46.1 µM],7.0%,23.7%
Cc1cc(C)n(-c2nc(C)c(C)c(=O)n2CC(=O)Nc2ccc(Cl)c(Cl)c2)n1,6.3%[46.1 µM],-5.6%[7.34 µM],-8.4%[7.34 µM],.,5.1%,0.0%
COc1cc(Cl)c(C)cc1N1C(=O)[C@@H]2C[C@H]1CN2Cc1ccccn1,.,-8.0%,-2.3%,.,.,-10.6%
COc1ccc([C@]23Cc4cc(OC)c(OC)cc4C(O2)C2=C(CCCC2=O)O3)cc1,.,.,.,.,3.55µM*,.
c1ccc(-c2cc(NCCN3CCCCC3)c3ccccc3n2)cc1,?,?,11.2µM*,2.82µM*,-5.3%,?
O=C(Nc1ccc2c(c1)OCO2)c1noc2c1CCCCC2,?,.,.,?,-29.0%,-5.8%
COc1cc(NC(=O)CN2CCN(c3ccc(F)cc3)CC2)cc(OC)c1,-29.6%[46.1 µM],-8.3%,-8.3%,.,3.5%,-7.7%
O=S1(=O)CC(N2CC=CC2)CN1CCc1ccccc1 (centres undefined),7.9%[46.1 µM],.,.,.,.,.
C=CCn1c(CCNC(=O)c2ccc(Cl)c(Cl)c2)nnc1SCCOc1ccc(OC)cc1,-4.4%,.,.,?,-0.6%,28.2µM*
CCC(c1nnnn1CS(=O)(=O)c1ccc(C)cc1)N1CCN(c2nc3ccccc3s2)CC1 (centres undefined),?,i,-19.5%,8.2µM*,0.0%,.
Cc1c(Cl)cccc1NC(=S)Nn1cnnc1,5.7%,-0.4%,-16.9%,-16.9%,1.1%,-10.6%
